Measurements: the supplement of paper PMC10981050
“And” between values parts separate entries of the source, which are not always exact repeats. Identical values can stand only once. Counter-ions that a name gives are not always drawn.

Key:
Assay in all cases: cell viability relative to vehicle control; higher = less cytotoxic
Conditions in all cases: 10 µM
[1] = tested on: K562
Outline: (§1)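 CRISPR-edited mutant clones and isogenic wild-type clones from four leukaemia lines were screened against Selleck bioactive, kinase and epigenetic probe libraries, with identity-inconsistent compounds excluded. Each compound was acoustically dispensed at a single 10 µM dose into 384-well plates holding 2000 cells in 50 µL medium per well. After 48 h the supernatant was removed and CellTiter-Glo luminescence was read. Viability was expressed as percent of the on-plate vehicle control and analysed in Genedata Screener.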

[2] = tested on: MARIMO
Outline: as §1

[3] = tested on: MOLM14
Outline: as §1

[4] = tested on: OCI-AML2
Outline: as §1

| Compound | cell viability ([1]; SRSF2 genotype: SRSF2 P95H/wt) | cell viability ([1]; SRSF2 genotype: SRSF2 wt/wt) [%] | cell viability ([2]; SRSF2 genotype: SRSF2 P95H/wt) [%] | cell viability ([2]; SRSF2 genotype: SRSF2 wt/wt) [%] | cell viability ([3]; SRSF2 genotype: SRSF2 P95H/wt) [%] | cell viability ([3]; SRSF2 genotype: SRSF2 wt/wt) [%] | cell viability ([4]; SRSF2 genotype: P95H/wt) [%] | cell viability ([4]; SRSF2 genotype: wt/wt) [%] |
| --- | --- | --- | --- | --- | --- | --- | --- | --- |
| O=C1NCCc2[nH]c(-c3ccncc3)cc21 | 50.4% and 42% | 63.5 | 12.7 | 7.5 | 1.91 | 0.86 | 4.1 | 14.9 |
| NC(=O)c1cn(Cc2c(F)cccc2F)nn1 [Rufinamide (Banzel)] | 101% and 104% | 106 | 106 | 108 | 107 | 107 | 113 | 103 |
| O=C1c2cccc(O)c2C(=O)c2c(O)cc(CO)cc21 [Aloe-emodin] | 92.1% and 94.9% | 83.3 | 95.1 | 94.8 | 92.4 | 95.5 | 82.5 | 76.4 |
| O=C1CC(c2c[nH]c3ccc(F)cc23)C(=O)N1 (stereo not drawn) | 103% | 111 | 100 | 102 | 103 | 108 | 100 | 101 |
| Cn1cnc2c(F)c(Nc3ccc(Br)cc3F)c(C(=O)NOCCO)cc21 | 84.2% and 92.4% | 79.5 | 41 | 38.6 | 45.8 | 28.9 | 39.5 | 42.5 |
| COc1ccccc1-c1cc(Nc2cccc(CS(N)(=O)=O)c2)ncn1 | 90.2% and 89.9% | 91.5 | 29.4 | 45.6 | 26.5 | 5.12 | 18.1 | 30 |
| COc1cc(C(=O)NC2CCN(C)CC2)ccc1Nc1ncc2c(n1)N(C1CCCC1)CC(F)(F)C(=O)N2C | 24.5% and 48.3% | 44.6 | 31.6 | 26.3 | 15 | 5.38 | 4.16 | 9.85 |
| Cc1cn(-c2cc(NC(=O)c3ccc(C)c(Nc4nccc(-c5cnccn5)n4)c3)cc(C(F)(F)F)c2)cn1 [Radotinib] | 22.3% and 38.7% | 22.1 | 107 | 111 | 104 | 100 | 103 | 104 |
| COC(=O)C1=C(C)NC(C)=C(C(=O)OCCN2CCN(C(c3ccccc3)c3ccccc3)CC2)C1c1cccc([N+](=O)[O-])c1 (stereo not drawn) [Manidipine (Manyper)] | 75.7% and 63.9% | 53.3 | 60.2 | 58.5 | 73.9 | 64.2 | 29.8 | 41 |
| COc1cccc2c1C(=O)c1c(O)c3c(c(O)c1C2=O)C[C@@](O)(C(=O)CO)C[C@@H]3O[C@H]1C[C@H](N)[C@@H](O)[C@H](C)O1 [Epirubicin Hydrochloride] | 4.6% and 11.6% | 7.29 | 4.26 | 2.14 | 1.38 | 0.76 | 1.59 | 11.3 |
| CO[C@@H]1[C@@H](OC)[C@H](C)[C@@](O)(CC(=O)O)O[C@H]1[C@H](C)[C@H]1O[C@@]2(CC[C@@](C)([C@H]3CC[C@@](C)([C@@H]4O[C@@H]([C@H]5O[C@](C)(O)[C@H](C)C[C@@H]5C)C[C@@H]4O[C@@H]4C[C@H](OC)[C@@H](OC)[C@H](C)O4)O3)O2)C[C@H](O)[C@H]1C [Maduramycin Ammonium] | 3.55% and 4.75% | 8.25 | 22.7 | 17.7 | 25.6 | 22.5 | 1.54 | 8.79 |
| NCCCCCNCC12CC3CC(CC(C3)C1)C2 [IEM 1754 dihydrobroMide] | 102% and 104% | 95 | 104 | 105 | 103 | 102 | 91.4 | 100 |
| CC(C)=CCC[C@](C)(O[C@@H]1O[C@H](CO)[C@@H](O)[C@H](O)[C@H]1O)[C@H]1CC[C@]2(C)[C@@H]1[C@H](O)C[C@@H]1[C@@]3(C)CC[C@H](O)C(C)(C)[C@@H]3[C@@H](O)C[C@]12C [Ginsenoside F1] | 107% and 106% | 102 | 105 | 97.8 | 109 | 104 | 105 | 106 |
| CC(C)C(C)C(O)C(O)C(C)C1CCC2C3COC(=O)C4CC(O)C(O)CC4(C)C3CCC12C (stereo not drawn) [Brassinolide] | 98.5% and 94.6% | 99.3 | 107 | 115 | 95.8 | 103 | 120 | 103 |
| O=C(O)C1=C(CSc2nnnn2CS(=O)(=O)O)CS[C@@H]2[C@H](NC(=O)[C@H](O)c3ccccc3)C(=O)N12 [Cefonicid sodium] | 103% | 102 | 97.2 | 108 | 96.3 | 105 | 103 | 113 |
| O=C(Oc1cccc(F)c1OC(=O)c1cccc(O)c1)c1cccc(O)c1 | 92.4% and 99.5% | 94.9 | 68.8 | 88.4 | 78.4 | 80.3 | 92.6 | 82.4 |
| CCOC(=O)NCCCC(=O)NCCc1ccccc1 | 102% and 97.9% | 98.8 | 105 | 109 | 100 | 105 | 108 | 106 |
| CCCCCCCCc1ccc(CCC(N)(CO)CO)cc1 [Fingolimod (FTY720) HCl] | 0.63% | 0.58 | 0.4 | 0.42 | 0.4 | 0.39 | 0.36 | 0.44 |
| COC(=O)C1=CO[C@@H](O[C@@H]2O[C@H](CO)[C@@H](O)[C@H](O)[C@H]2O)[C@@H]2C(CO)=CC[C@H]12 [Geniposide] | 98.8% and 85.3% | 87.9 | 84.1 | 100 | 94.9 | 92.3 | 99.6 | 89.8 |
| CCCc1cc(C(N)=S)ccn1 [Protionamide (Prothionamide)] | 99% and 98.7% | 101 | 98.8 | 102 | 95.4 | 102 | 100 | 112 |
| Cc1cccc(C)c1NC(=O)c1cc(S(N)(=O)=O)c(Cl)cc1O [Xipamide] | 101% and 94.8% | 104 | 103 | 113 | 101 | 107 | 97.5 | 106 |

| Compound | cell viability ([1]; SRSF2 genotype: SRSF2 P95H/wt) | cell viability ([1]; SRSF2 genotype: SRSF2 wt/wt) [%] | cell viability ([2]; SRSF2 genotype: SRSF2 P95H/wt) [%] | cell viability ([2]; SRSF2 genotype: SRSF2 wt/wt) [%] | cell viability ([3]; SRSF2 genotype: SRSF2 P95H/wt) [%] | cell viability ([3]; SRSF2 genotype: SRSF2 wt/wt) [%] | cell viability ([4]; SRSF2 genotype: P95H/wt) [%] | cell viability ([4]; SRSF2 genotype: wt/wt) [%] |
| --- | --- | --- | --- | --- | --- | --- | --- | --- |
| CC(C)CCN1c2nc(Nc3cc(F)c(O)c(F)c3)ncc2N(C)C(=O)C1C (stereo not drawn) | 49.8% and 63.1% | 64.1 | 33.9 | 35.3 | 11.4 | 4.4 | 16.2 | 20.7 |
| CC(C)Cc1ccc(C(C)C(=O)O)cc1 (stereo not drawn) [Ibuprofen (Advil)] | 99.3% and 98.5% | 92.9 | 95.1 | 100 | 100 | 101 | 87.7 | 101 |
| Cn1ncc(Cl)c1-c1cc(C(=O)N[C@H](CN)Cc2ccc(F)c(F)c2)oc1Cl | 73.1% and 71.1% | 79.8 | 64.1 | 59.3 | 31.9 | 31.4 | 51.1 | 50.4 |
| CC(O)c1ccc(S(=O)(=O)NC(=O)NC2CCCCC2)cc1 (stereo not drawn) [Hydroxyhexamide] | 106% and 96% | 107 | 103 | 99 | 101 | 104 | 104 | 106 |
| Nc1ccn([C@@H]2O[C@H](CO)[C@@H](O)C2(F)F)c(=O)n1 [Gemcitabine (Gemzar)] | 89% and 104% | 101 | 21.3 | 24.4 | 4.86 | 1.1 | 7.55 | 8.99 |
| Cc1cc(Cl)ccc1OCCCC(=O)NO [Droxinostat] | 83.6% and 88.4% | 85.2 | 76.4 | 89.8 | 84.8 | 87.1 | 79.3 | 80.7 |
| CN(CCOc1ccc(NS(C)(=O)=O)cc1)CCc1ccc(NS(C)(=O)=O)cc1 [Dofetilide (Tikosyn)] | 97.8% and 97% | 101 | 97 | 104 | 95.8 | 101 | 99 | 107 |
| CCCCCCCC(=O)CCc1ccc(O)c(OC)c1 [6-Paradol] | 93.9% and 99.3% | 104 | 93.3 | 99.7 | 94.3 | 104 | 94.1 | 91.6 |
| CCCCc1ccc(O)cc1O [4-Butylresorcinol] | 99.6% and 85.8% | 91.2 | 90.6 | 102 | 86.5 | 93.8 | 85.7 | 88.9 |
| CC1=C(C/C=C(\C)CCC[C@H](C)CCC[C@H](C)CCCC(C)C)C(=O)c2ccccc2C1=O [Vitamin K1] | 101% and 88.9% | 93.7 | 92.4 | 107 | 88.2 | 98 | 90.7 | 106 |
| CN(C)c1ccc(C(=C2C=CC(=[N+](C)C)C=C2)c2ccc(N(C)C)cc2)cc1 [Crystal violet] | 0.3% and 0.45% | 1.14 | 0.76 | 1.04 | 0.09 | 0.09 | 0.06 | 0.11 |
| C=C1CC[C@H]2C(=C)CC[C@H]3C(=C)C(=O)O[C@@H]3[C@@H]12 [Dehydrocostus Lactone] | 25.2% and 23.9% | 30.8 | 13.7 | 16.1 | 8.31 | 11.1 | 3.84 | 6.64 |
| NC1CC1c1ccc(-c2cccc(O)c2)cc1 (stereo not drawn) | 96.2% and 104% | 97.1 | 88.3 | 106 | 99.4 | 99.1 | 87 | 92 |
| S=C(N/N=C1/CCCc2cccnc21)N1CCN(c2ccccn2)CC1 | 16.2% and 6.78% | 26.6 | 28 | 25.2 | 22.1 | 13.9 | 22.8 | 30.5 |
| Cc1cc(O)c(C(=O)CCC(C)C)c(=O)o1 [Pogostone] | 104% and 98.3% | 101 | 95.7 | 106 | 96.5 | 99.5 | 95.9 | 99.5 |
| C/C=C(\C)C(=O)OC1c2c(ccc3ccc(=O)oc23)OC(C)(C)C1OC(=O)/C(C)=C/C (stereo not drawn) [Praeruptorin B] | 83.5% and 92.2% | 90.4 | 84.4 | 111 | 109 | 94.7 | 89.5 | 91.6 |
| COC1C(O)CC(=O)OC(C)CC=CC=CC(OC2CCC(N(C)C)C(C)O2)C(C)CC(CC=O)C1OC1OC(C)C(OC2CC(C)(O)C(O)C(C)O2)C(N(C)C)C1O (stereo not drawn) [spiramycin] | 93.7% and 96.3% | 108 | 99.4 | 102 | 98 | 103 | 110 | 96.7 |
| COc1cc([C@H]2OC[C@H]3[C@@H]2CO[C@@H]3c2ccc(O[C@@H]3O[C@H](CO)[C@@H](O)[C@H](O)[C@H]3O)c(OC)c2)ccc1O[C@@H]1O[C@H](CO)[C@@H](O)[C@H](O)[C@H]1O [Pinoresinol diglucoside] | 105% and 104% | 101 | 105 | 108 | 105 | 103 | 104 | 109 |
| C[C@H](NC(=O)c1c(N)nn2cccnc12)c1cc2cccc(C#Cc3cnn(C)c3)c2c(=O)n1-c1ccccc1 | 88.3% and 88.5% | 94.3 | 71 | 63.4 | 54.3 | 57.1 | 32.2 | 41.6 |
| Nc1nc2c(ncn2COC(CO)CO)c(=O)[nH]1 [Ganciclovir] | 105% and 99.9% | 106 | 100 | 108 | 112 | 104 | 91.1 | 104 |
